Compounds with a hit are over-represented: about 2.9% of the library has one in this group of screens.
ADAM10 inh = inhibitors of human ADAM10; O14672; recombinant ADAM10, EDANS/DABCYL FRET peptide cleavage, 3 h; inhibition, % at 7 µM; hit rate 0.62% among 370,000; AID 720582;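 active means inhibition above a per-campaign cutoff equal to the mean of compounds falling between control-based bounds plus 3 SD, cut at about 20% in these data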
Target sequence (O14672 214-748 limits assumed): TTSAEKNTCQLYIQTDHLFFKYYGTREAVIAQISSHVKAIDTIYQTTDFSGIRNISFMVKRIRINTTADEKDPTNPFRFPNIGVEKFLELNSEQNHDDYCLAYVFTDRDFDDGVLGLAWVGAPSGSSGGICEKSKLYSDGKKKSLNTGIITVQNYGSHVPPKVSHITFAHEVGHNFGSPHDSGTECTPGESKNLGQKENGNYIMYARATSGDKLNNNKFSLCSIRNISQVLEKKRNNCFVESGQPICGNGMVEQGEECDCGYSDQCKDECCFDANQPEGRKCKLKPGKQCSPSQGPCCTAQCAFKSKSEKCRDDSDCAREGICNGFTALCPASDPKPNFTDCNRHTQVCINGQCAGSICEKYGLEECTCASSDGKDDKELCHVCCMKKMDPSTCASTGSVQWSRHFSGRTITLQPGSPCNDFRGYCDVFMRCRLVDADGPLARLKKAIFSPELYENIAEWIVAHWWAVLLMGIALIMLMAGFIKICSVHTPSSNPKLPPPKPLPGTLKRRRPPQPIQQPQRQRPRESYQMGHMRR
PLC-beta3 inh = inhibitors of human phospholipase C beta3 | Q01970 | Purified PLC-beta3, fluorogenic substrate, fluorescence | hit rate 0.18% among 370,000 | AID 720704 | inhibition, % at 12.2 µM; in the data active means inhibition above about 11%
ADAM17 inh = inhibitors of human ADAM17; hit rate 0.83% among 370,000; P78536; inhibition, % at 6.95 µM; recombinant ADAM17, EDANS/DABCYL FRET peptide cleavage;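 active means inhibition above the mean of compounds lying between control limits plus 3 SD, set per campaign, cut at about 8.5% in these data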
PLCg1 inh = PLC-gamma1 (human) inhibition, primary screen. purified PLC-gamma1, fluorogenic substrate, fluorescence. inhibition, % at 12.2 µM. hit rate 0.84% among 370,000. AID 720700; in the data active means inhibition above about 9.5%
proKLK7 act = proKLK7 (human) activation, primary screen; purified proKLK7, EDANS-DABCYL substrate fluorescence; 100% is mature enzyme control, 0% vehicle; activation, % at 7 µM; hit rate 0.9% among 370,000; AID 652039;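 active means activation above the mean of all tested compounds plus 3 SD, computed per campaign excluding outliers beyond control limits, cut at about 13% in these data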
KLK7 act conf = confirmation of human kallikrein-7 zymogen activators; AID 686949; purified proKLK7, EDANS-DABCYL substrate fluorescence; scaled: vehicle 0, mature enzyme 100; hit rate 68% among 3,200; activation, % at 7 µM; shares compounds with proKLK7 act;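 active means activation, as change over the incubation, above the mean of all tested compounds plus 3 SD, cut at about 13% in these data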
EDANS interfere = counter-screen for kallikrein-7 activators: EDANS-DABCYL optical interference; hit rate 80% among 3,200; activation, % at 7 µM; shares compounds with proKLK7 act; EDANS-DABCYL substrate fluorescence interference, no enzyme, 4 h; solvent 0%, active enzyme control 100%;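 active means activation above the all-compound mean plus 3 SD, ignoring values outside control-based bounds, cut at about 4.8% in these data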;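 further: value is the 4 h activation minus the activation read at time zero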
ADAM10 confirm = confirmation of inhibitors of human ADAM10. shares compounds with ADAM10 inh. hit rate 1% among 2,100. inhibition, % at 6.95 µM. ADAM10 QFRET peptide cleavage, EDANS fluorescence;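 active means inhibition above about 20% chosen separately for each screening run, limit read from the data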
ADAM17 ctr = counter-screen for ADAM10 exosite inhibitors: inhibitors of human ADAM17; shares compounds with ADAM10 inh; ADAM17 QFRET peptide cleavage, EDANS fluorescence; inhibition, % at 6.95 µM; hit rate 0.5% among 2,100; AID 743214;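 active means mean triplicate inhibition above the solvent-only control wells' mean plus 3 SD, cut at about 12% in these data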
Hits are given with their value; i = inactive; nt = no result given.

SMILES	ADAM10 inh	PLC-beta3 inh	ADAM17 inh	PLCg1 inh	proKLK7 act	ADAM10 confirm	ADAM17 ctr	others
Cc1cccc([C@@H]2[C@@H]3C(=O)N(Cc4ccccc4)C(=O)[C@@H]3[C@]3(Cc4ccccc4)C(=O)N(c4ccc(C(F)(F)F)cc4)C(=O)N23)c1	20	i	i	i	i	i	i
S=C1NNC2(NN1)C1CC3CC(C1)CC2C3	i	i	i	i	i	nt	nt
CC(C)C[C@H]1CN([C@@H](CC(C)C)CN2CCC[C@H]2CN2C(=O)C(=O)NC[C@@H]2Cc2ccc(O)cc2)C(=O)C(=O)N1CC1CCCCCC1	i	i	i	i	i	nt	nt
Cn1c(=O)c(C(=O)NNC(=O)c2ccccc2Cl)c(O)c2ccccc21	i	i	i	i	i	nt	nt
COC[C@@H]1CCCN1c1ccc2c(c1)O[C@H]1CCN(C1)S2(=O)=O	i	i	i	i	i	nt	nt
COc1ccc2c(CN3CCCC3)cc(=O)oc2c1	i	i	i	i	i	nt	nt
Cc1cc(-c2ccc(Cl)cc2)n2nc(N)nc2n1	i	i	i	i	i	nt	nt
CCc1cccc(C)c1NC(=O)COC(=O)Cc1ccccc1	i	i	i	i	i	nt	nt
CN1CCCCC(NC(=O)CSc2ccccc2)C1=O (stereo not drawn)	i	i	i	i	i	nt	nt
C[C@H]1[C@@H](N(C)C)CC[C@@]23CCCN2C(=O)CCC[C@@H]13	i	i	i	i	nt	nt	nt
O=C(NO)c1ccc(C(=O)N(C2CCCCC2)C2CCCCC2)cc1	29.6	i	i	i	i	22.0	i
CCCNC(=O)CSc1n[nH]c(=O)n1CCc1ccccc1	i	i	i	i	i	nt	nt
COC(OC)C(C)NC(=O)NC(=O)c1ccccc1Cl (stereo not drawn)	i	i	i	i	i	nt	nt
Cc1c(C(c2cccc([N+](=O)[O-])c2O)c2c(C)n(C)n(-c3ccccc3)c2=O)c(=O)n(-c2ccccc2)n1C	i	i	i	i	i	nt	nt
CC[C@]12c3[nH]c4cc(-c5ccco5)ccc4c3CCN1C(=O)[C@@H](CC(=O)NCc1ccc(OC)c(OC)c1)C[C@@H]2C(=O)N1CCN(C(=O)c2ccco2)CC1	i	i	i	i	122	nt	nt	KLK7 act conf=63;EDANS interfere=74
Cc1ccc(-c2cc(C(=O)NCc3ccco3)c3ccccc3n2)s1	i	i	i	i	15.6	nt	nt	KLK7 act conf=21.6;EDANS interfere=65.4
O=C(O)C(Nc1nc(C(F)(F)F)nc2ccccc12)c1ccccc1 (stereo not drawn)	19.8	i	i	i	i	i	i
CCOC(=O)[C@]12CCCC=C1N(Cc1ccc(Cl)cc1Cl)C(=O)[C@H](CC(=O)NCCc1ccccc1OC)C2	22.7	i	i	i	i	i	i
Cc1cccc(NC(=O)c2ccc(C3SCC(=O)N3CCc3ccccc3)cc2)c1C (stereo not drawn)	21.5	i	i	i	i	i	i
CCCSc1ncc(Cl)c(C(=O)Nc2ccc(S(=O)(=O)N3CC(C)OC(C)C3)cc2)n1 (stereo not drawn)	20	i	i	i	67	i	i	KLK7 act conf=i;EDANS interfere=i
Cc1oc2c(CN3CCOCC3)c(O)ccc2c(=O)c1-c1ccccc1	i	i	i	i	72.5	nt	nt	KLK7 act conf=22.6;EDANS interfere=30.2
CC[C@@]12C(=O)N(c3cccc(Br)c3)C(=O)N1[C@H](c1cccc(C)c1)[C@@H]1C(=O)N(Cc3ccccc3)C(=O)[C@@H]12	21	i	i	i	i	i	i
COc1ccccc1C(=O)Oc1ccc2c(c1)O/C(=C\c1ccncc1)C2=O	i	i	i	i	15	nt	nt	KLK7 act conf=36;EDANS interfere=38
COc1ccccc1OCC(=O)NCCc1nc2ccccc2[nH]1	i	i	i	i	i	nt	nt
Clc1ccccc1CSc1nncn1NC/C=C/c1ccccc1	20	i	i	i	i	i	i
SMILES	ADAM10 inh	PLC-beta3 inh	ADAM17 inh	PLCg1 inh	proKLK7 act	ADAM10 confirm	ADAM17 ctr	others
Cn1c(=O)c(C(=O)NNC(=O)c2ccccc2Br)c(O)c2ccccc21	19.8	i	i	i	i	i	i
O=C1COc2ccccc2C(c2nc3ccccc3[nH]2)N1C1CC1 (stereo not drawn)	i	i	i	i	i	nt	nt
O=C1c2ccccc2NC(c2ccccc2F)N1NS(=O)(=O)c1ccccc1 (stereo not drawn)	i	i	i	i	19	nt	nt	KLK7 act conf=i;EDANS interfere=6.8
Cn1c(=O)c2c(nc(CCc3ccccc3)n2C)n(C)c1=O	i	i	i	i	i	nt	nt
CCN(CC)C(=O)[C@H]1C[C@H](CC(=O)NCc2ccc(OC)c(OC)c2)C(=O)N2CCc3c([nH]c4cc(-c5ccco5)ccc34)[C@]12C	i	i	i	i	141	nt	nt	KLK7 act conf=68;EDANS interfere=76
COc1cc(C(O)c2nc(-c3cccc(C(F)(F)F)c3)cs2)ccc1F (stereo not drawn)	21	i	i	i	i	i	i
O=C(NN1C(=O)C2C3C=CC(C3)C2C1=O)c1ccccc1 (stereo not drawn)	i	i	i	i	i	nt	nt
O=C1NC(=O)C(Nc2cccc3ccccc23)S1 (stereo not drawn)	i	i	i	i	i	nt	nt
COCCSc1ncccc1-c1nc2ccccc2[nH]1	i	i	i	i	i	nt	nt
Cc1ccc(NC(=O)Nc2ccc3c(c2)[C@]2(CC(=O)N(CC(C)C)C2c2ccccc2)C(=O)N3C)cc1Cl (stereo partly drawn)	22	i	9.5	i	i	i	i
COc1ccc(N2CCN(C(=O)c3ccc(C(C)(C)C)cc3)CC2)cc1	88	i	i	i	i	i	i
Cc1ccc(NCC(=O)Nc2cccc(S(=O)(=O)N(C)C)c2)cc1S(=O)(=O)N1CCCCCC1	23.8	i	i	i	i	i	i
COCCNC(=O)C1(C)CCCN(C(=O)c2ccc(OC)cc2OC)C1 (stereo not drawn)	i	i	i	i	i	nt	nt
O=C(O)CCc1nn2c3ccccc3n(CCO)c2nc1=O	i	i	i	i	i	nt	nt

Compound activity from PubChem BioAssay.
